In general, inhibition refers to the change of the read-out against control, counted positive when it falls.

Molecules are shown by their SMILES. Out of some 370,000 compounds screened, about 4,700 (1.3%) were called active. What follows is part of a selection rich in actives, with near analogues and random picks from the rest. A number with no mark means an inactive call.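 How the source made its calls: active means inhibition above the plate cutoff, the mean of all test compounds on that plate plus 3 SD (cut at about 35% in these data); inactive means the rest.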

A short description of the experiment: binders of r(CAG) RNA repeats, primary screen, biochemical, fluorescence (AID 651821).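 Further: 0% = DMSO alone and 100% = 100 µM mitoxantrone as full dye displacement; higher means more dye released from RNA so lower well fluorescence.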 As to conditions: r(CAG) RNA repeat, TO-PRO-1 dye displacement fluorescence; at 3 µM; hits give high values.
`O=C(COc1ccccc1)Nc1nonc1NC(=O)COc1ccccc1`: the inhibition is 8.22%.
In the case of `C=CCN1C(=O)[C@@H](CC(=O)NCCCOCCCC)[C@]2(C(=O)OCC)CCCCC/C=C/12`, the inhibition is 0.69%.
In the case of `Cc1cccc(N=Nc2c(O)[nH]c3ccc(F)cc23)c1`, the inhibition is 17.5%.
Regarding `Cc1c(C)c2cc3c4c(oc3c(C)c2oc1=O)CCCC4`, the inhibition was 5.96%.
In the case of `COC(=O)C1CN(CCc2ccccc2)CCS(=O)(=O)N1Cc1cccc(Cl)c1` (centres undefined), the inhibition is 1.15%.
With `Nc1nc2c(ncn2[C@@H]2O[C@H](C(=O)N[C@@H](Cc3ccccc3)C(=O)NCc3ccccc3)[C@@H](O)[C@H]2O)c(=O)[nH]1`, the inhibition is 3.57%.
With `COc1ccc(OC)c(-n2cc3c(=O)n(C)c(=O)n(C)c3c2)c1`, the inhibition is 2.65%.
The result for `COc1ccc(C(=O)c2c(C)oc3cc([N+](=O)[O-])c(O)c([N+](=O)[O-])c23)cc1` reads 24.7%; that for `Cc1ccc(S(=O)(=O)N2CC3C(=O)C[C@@H](c4ccccc4Cl)N(S(=O)(=O)c4ccc(C)cc4)C3CC2c2ccccc2)cc1` (some centres undefined), 8.71%.
On to `O=S1(=O)c2c(cccc2N2CCCC2)O[C@H](COCc2ccccc2)CN1C1CC1`, for which the inhibition was 1.71%.
Regarding `CCN(CC)S(=O)(=O)c1ccc(Cl)c(C(=O)NC(C)C(c2cccs2)N2CCCC2)c1` (centres undefined), the inhibition was -3.47%.
With `C[C@H](O)[C@@H]1CN2CCc3ccc(-c4ccc5c(c4)OCO5)cc3[C@@H]2C[C@@H]1N(C)C(=O)C1CCCCC1`, the inhibition was 6.89%.
As for `C[C@H]([C@@H](O)[C@@H](O)[C@@H](C)C(C)(C)C)[C@H]1CC[C@H]2C3CC[C@H]4C[C@H](OS(=O)(=O)O)[C@@H](OS(=O)(=O)O)C[C@]4(C)[C@H]3CC[C@]12C` (some centres undefined), the inhibition is 88.4% (active).
As for `Cc1nc(NC(=O)C(C)(C)C)sc1[N+](=O)[O-]`, the inhibition is 2.08%.
The result for `COc1ccc(-c2cc(=O)oc3cc(OC(C)C(=O)NCC4CCC(C(=O)O)CC4)ccc23)cc1` (centres undefined) reads 8.77%.
Take `CC(C)CNS(=O)(=O)CC1NCCc2ccccc21` (centres undefined): the inhibition is 5.19%.
With `COc1ccc(/C=C/C(=O)c2ccc(NS(=O)(=O)c3ccc(C)cc3)cc2)cc1O` the figure was 43% (active); with `Nc1[nH]c(C(=O)c2ccc(Br)cc2)c(-c2ccc3c(c2)OCO3)c1C(=O)NCCc1c[nH]c2ccccc12`, 14.8%; with `O=C1Oc2ccccc2C(=O)/C1=C/c1ccccc1O`, 51% (active).
As for `COc1ccc(CNC(=O)COC(=O)C(CCSC)N2C(=O)c3ccccc3C2=O)cc1` (centres undefined), the inhibition is 3.76%.
With `COc1ccccc1C1C(C#N)=C(N)Oc2c1c(-c1ccccc1)nn2-c1ccccc1` (centres undefined), the inhibition was 54.6% (active).
`CCN(CC(=O)Nc1c(F)cccc1F)C(=O)CN1c2cccc3cccc(c23)S1(=O)=O`: the inhibition was -4.19%.
For the compound `COc1cc(NS(=O)(=O)c2ccc(N/C=C(\C=O)c3nc4cc(Cl)ccc4o3)cc2)nc(OC)n1`, the inhibition was 60.3% (active).
Regarding `COC(=O)C(C)Oc1ccc2c(-c3cccc([N+](=O)[O-])c3)cc(=O)oc2c1` (centres undefined), the inhibition was 1.44%.
For `COc1ccc(-c2cc(-c3nnc(SCC(=O)Nc4cccc5ccccc45)n3N)[nH]n2)cc1`, the inhibition was 10.7%.
For the compound `Cc1nnc(SC(C(=O)Nc2cc(Cl)cc(Cl)c2)c2ccccc2)[nH]c1=O` (centres undefined), the inhibition is 80.2% (active).
As for `Cc1ccc(S(=O)(=O)N2CCCC2CO)cc1` (centres undefined), the inhibition was -2.42%.
With `NC(=O)Cc1ccc2sc(-c3ccccc3)nc2c1`, the inhibition is 1.7%.
The result for `C=CCOc1cccc(C2C(C(=O)c3ccc(C)o3)=C(O)C(=O)N2c2nnc(C)s2)c1` (centres undefined) reads 6.27%.
On to `Cc1ccc(NC(=O)CSc2nn3c(=O)c(C)nnc3s2)cc1Cl`, for which the inhibition is 2.36%.
With `CCCCOCC1CN(CCCC)S(=O)(=O)c2c(Oc3ccc(F)cc3)cccc2O1` (centres undefined) the figure was 2.41%; with `CCOc1ccc2ccccc2c1/C=N/NC(=O)c1c(C)cc(C)[nH]c1=O`, 0.65%.
With `Cc1ccc(C(=O)C2CCN(CC(=O)NCCC(C)C)CC2)cc1` the figure was -4.12%.
The result for `COC(=O)[C@]12C[C@H](CC(=O)N3CCOCC3)C(=O)N(Cc3ccc(Cl)cc3Cl)C1=C[C@H](COCc1ccccc1)O[C@@H]2C` reads 4.28%.
With `CC(CCN1CCC(C(O)(c2ccccc2)c2ccccc2)CC1)Oc1ccc(C(F)(F)F)cc1` (centres undefined), the inhibition is 2.52%.
With `CCCc1nc2c([nH]1)C(c1cccnc1)C(C#N)=C(N)O2` (centres undefined), the inhibition is 0.75%.
Regarding `CCN1CCN(C(=O)N[C@@H](C(=O)N[C@@H]2C(=O)N3C(C(=O)O)=C(CSc4nnnn4C)CS[C@H]23)c2ccc(O)cc2)C(=O)C1=O`, the inhibition is 8.44%.
`COC(=O)[C@]12C[C@H](CC(=O)NCc3cccc(C(F)(F)F)c3)C(=O)N(Cc3ccc4c(c3)OCO4)C1=C[C@H](COCc1ccccc1)O[C@@H]2C`: the inhibition is 7.43%.
In the case of `Cc1ccc(S(=O)(=O)N2[C@@H](c3ccc(Br)cc3)C(C(=O)O)=C[C@H]2CC2CCCC2)cc1`, the inhibition is 82.8% (active).
Turning to `CCN1N=C(c2ccccc2)CCC1=O`, the inhibition is -0.41%.
Turning to `CCOC(=O)c1csc(NC(=O)C2CCCN(S(=O)(=O)c3ccc(Cl)s3)C2)n1` (centres undefined), the inhibition was 3.09%.
As to `Clc1ccc(-n2c(COc3ccccc3)nnc2SCc2nc3ccccc3[nH]2)cc1`, the inhibition is 2.7%.
The result for `Cc1c(NC(=O)Nc2cccc([N+](=O)[O-])c2)c(=O)n(-c2ccccc2)n1C` reads -1.07%.
For the compound `CCn1c(SCC(=O)Nc2ccc(S(=O)(=O)Nc3onc(C)c3C)cc2)nnc1-c1ccccc1`, the inhibition is 35.5% (active).
Consider `CCCCCCCCNS(=O)(=O)/C=C/c1cc(C)ccc1CNC(=O)OC(C)(C)C`, for which the inhibition is 5.11%.
Turning to `O=C(Cc1ccccc1)Nc1ccc(C(=O)Nc2ccccc2C(=O)O)cc1`, the inhibition was 50.2% (active).
On to `C=CCSc1nnc(N2C(=O)C(O)=C(C(=O)c3ccco3)C2c2ccc(F)cc2)s1` (centres undefined), for which the inhibition is 18.7%.
With `Cc1ccc(NC(=O)N2c3ccccc3SC2c2ccco2)c(C)c1` (centres undefined) the figure was 5.91%; with `CCOC(=O)c1cc2cc(-c3c(C(=O)OCC)oc4cc(O)cc(O)c4c3=O)ccc2o1`, 42.5% (active); with `O=C(/C=C/c1cn(-c2ccccc2)nc1-c1ccc2c(c1)OCCO2)NCCCN1CCOCC1`, -0.21%.
With `CCCS(=O)(=O)Nc1c(C(=O)O)[nH]c2ccccc12`, the inhibition was 0.99%.
Turning to `O=S1(=O)c2ccc(Br)cc2OC[C@H](Cc2ccccc2)N1Cc1cn(Cc2ccccc2)nn1`, the inhibition is 9.1%.
Consider `C=C1c2c(Cl)ccc(O)c2C(O)=C2C(=O)[C@]3(O)C(O)=C(C(N)=O)C(=O)[C@@H](N(C)C)[C@@H]3[C@@H](O)C12` (some centres undefined), for which the inhibition is 87.2% (active).
With `CC(=O)c1c(C)[nH]c(C(=O)OCC(=O)Nc2sc3c(c2C#N)CCCC3)c1C`, the inhibition is 19.6%.
Take `COC(=O)[C@]12C[C@H](CC(=O)N3CCN(C(=O)C4CC4)CC3)C(=O)N(CCC3=CCCCC3)C1=C[C@H](C(C)C)O[C@@H]2C1CC1`: the inhibition was 3.85%.
As to `CCCCCCN1CCS(=O)(=O)N(Cc2ccc(C(F)(F)F)cc2)C(C(=O)OC)C1` (centres undefined), the inhibition was 0.66%.
For the compound `COc1ccccc1CCNC(=O)C1CCN(c2nc(C)cc(C)n2)CC1`, the inhibition is -2.28%.
`CC(Oc1ccccc1[N+](=O)[O-])C(=O)N/N=C/c1ccoc1` (centres undefined): the inhibition is 6.95%.
With `O=C(NCc1ccccc1)[C@@H]1CCCN1C(=O)[C@@H](NS(=O)(=O)c1ccc(F)cc1F)C1CCCCC1` the figure was -1.8%; with `O=S1(=O)CC(N2CCN(CCO)CC2)CN1Cc1cn(Cc2cccc(Cl)c2)nn1` (centres undefined), 1.81%.
The result for `Cc1ccc(Cn2cc(COC(=O)N(C)Cc3ccccc3)nn2)cc1` reads 0.63%; that for `COC(=O)c1cc2c(c3c4ccccc4n(S(=O)(=O)c4cccc(C)c4)c13)C(=O)N(Cc1ccccc1)C2`, 15.1%.
With `Cc1coc2cc3oc(=O)c(CCC(=O)O)c(C)c3cc12`, the inhibition is -1.41%.
Take `O=C(Nc1nnc(-c2ccccc2)o1)c1cccc(S(=O)(=O)N2CCOCC2)c1`: the inhibition is 8.5%.
Turning to `C=CS(=O)(=O)N(Cc1nnn(Cc2ccccc2)c1Br)[C@H](C(=O)OC)C(C)C`, the inhibition is -1.47%.
As for `Cc1ccccc1-c1ccc2c(c1)O[C@@H](CN(C)Cc1ccc(C(=O)O)cc1)[C@@H](C)CN([C@H](C)CO)S2(=O)=O`, the inhibition was 51.3% (active).
On to `CN(C)Cc1cn(-c2ccc(-c3noc4c3C(=O)N(CC(=O)N3CCOCC3)CC4)cc2)nn1`, for which the inhibition is 4.11%.
As for `CCOC(=O)Cn1c2c(n(-c3ccc(F)cc3)c1=O)C=C(c1ccccc1)[C@@H](C)C(C(=O)N(C)C1CCCCC1)=C2`, the inhibition was 7.36%.
As to `COc1cccc(/C=N/Nc2ccc(S(=O)(=O)Nc3ccccc3C(=O)O)cc2[N+](=O)[O-])c1O`, the inhibition was 93.8% (active).
As for `Cc1cc(NC(=O)COC(=O)/C=C/c2ccc(C)o2)no1`, the inhibition is -0.62%.
With `O=C(O)CC/C(=C\c1cc2c(cc1Br)OCO2)c1nc2ccccc2s1`, the inhibition was 38.8% (active).
Consider `Cc1ccc(C(C)C)c(OCCSc2nc3ccccc3n2CC(=O)O)c1`, for which the inhibition was 40.7% (active).
The result for `CC(=O)c1ccc(Nc2nc(C(N)c3ccccc3)cs2)cc1` (centres undefined) reads 6.98%.
With `COc1ccc(S(=O)(=O)NC(C)c2ccccc2)cc1C(=O)N1CCCCC1` (centres undefined) the figure was -7.44%.
In the case of `CCN=C1SC(CC(=O)Nc2ccc(C)cc2)C(=O)N1CC` (centres undefined), the inhibition is -2.97%.
With `CC1(C(=O)NS(=O)(=O)c2ccccc2)CCN1C(=O)C/C=C/c1ccccc1` (centres undefined) the figure was 7.12%.
With `CCOC(=O)c1nnn(CC(=O)Nc2cccc(F)c2)c1C(=O)OCC` the figure was -2.22%; with `CCN(C(=O)[C@@H](C1CC1)[C@@H](O)c1ccc2ccccc2c1)c1ccccc1`, -1.86%; with `CC(=O)O[C@@]1(C(C)=O)CCC2[C@H]3C=C(C)C4=CC(=O)CC[C@@]4(C)C3CC[C@]21C` (some centres undefined), 1.96%.

(Values after PubChem BioAssay AID651821 (The Scripps Research Institute Molecular Screening Center, 2012).)
